Among all 94,000 compounds or so, about 280 (0.3%) were called active. The entries come from a sample that favours actives as a whole. A number with no mark means an inactive call.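 The calls were made as follows: active = activation above 40%, about the mean plus 3 SD, also judged a hit on visual image review; inconclusive = activation above 40% but not a hit on visual review; inactive = activation not above 40% and no visual hit.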
Assay: enhancers of NFkB p65 translocation in HUVEC – imaging, IL-1B stimulus, high-content imaging, primary screen (AID 819);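 also: percent activation is computed from the nuclear over cytoplasmic p65 intensity ratio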
Conditions: HUVEC IL-1B NFkB p65 nuclear translocation imaging; at 2 µM; active compounds read high

Row | Compound | activation
1 | O=C(/C=C/c1ccccc1)N/C(=C/c1ccccc1)C(=O)Nc1ccccc1O | -5.06%
2 | O=[N+]([O-])c1ccc(Oc2ccc(F)cc2Br)c2ccncc12 | -1.85%
3 | O=C(Cn1c(-c2cscn2)nc2ccccc21)Nc1ccc(Cl)cc1 | 3.1%
4 | CC(C)(C)c1ccc(C(=O)NNC(=O)Cc2ccccc2)cc1 | 41.9% (active)
5 | CN(C)c1ccc(NC(=S)N(CCc2ccccc2)C2CC(=O)N(c3c(Cl)cccc3Cl)C2=O)cc1 (stereo unspecified) | -17.7%
6 | Cc1ccc(CNC(=O)CCNC(=O)Cn2ccc3ccccc3c2=O)cc1 | -10.3%
7 | O=C(NC1CCCCC1)c1cc([N+](=O)[O-])ccc1N1CCOCC1 | -1.25%
8 | CC(C)c1ccc(NC(=O)CCN2C(=O)c3ccc([N+](=O)[O-])cc3C2=O)cc1 | 6.09%
9 | C/C(=N\NC(=O)c1ccc(C)cc1)C1C(=O)c2ccccc2C1=O | -6.49%
10 | CC(Sc1nnc(Cc2ccc([N+](=O)[O-])cc2)o1)C(N)=O (stereo unspecified) | 0.99%
11 | CCCCn1c(=S)[nH]c2cc(S(=O)(=O)N3CCCCC3)ccc21 | 6.8%
12 | O=C(CCn1c(SCC(=O)c2ccccc2)nc2ccccc2c1=O)NCc1ccc(F)cc1 | 2.29%
13 | COc1ccc(C(=O)n2nc(-c3ccc(Cl)cc3)nc2N)cc1OC | 41.4% (active)
14 | COc1ccccc1NC(=O)c1ccc2nc(N3C(=O)CCC3=O)sc2c1 | 11.6%
15 | O=C(COc1ccc2ccccc2c1)N1CCN(C(=O)c2cccs2)CC1 | -12.1%
16 | Cc1cc(C)n(-c2c(F)c(F)c(COC(=O)c3ccccc3)c(F)c2F)n1 | 17.9%
17 | O=C(CN1CCSCC1)N/N=C/c1ccc(F)cc1F | 6.22%
18 | COCC(C)NC(=O)c1ccc(-n2nc(C(F)(F)F)cc2-c2cccs2)cc1 (stereo unspecified) | 15.7%
19 | O=C(Nc1cccc(Cl)c1)Nc1nnc(-c2ccccc2)o1 | -2.48%
20 | COc1ccc(-c2[nH]nc(-c3ccccc3)c2-c2nc3ccccc3[nH]2)cc1 | -1.89%
21 | CCOC(=O)C1(S(=O)(=O)c2ccccc2)CCN(Cc2ccccc2)CC1 | 2.52%
22 | CCCCCCCC(=O)NC(Nc1ccccc1OC)C(Cl)(Cl)Cl (stereo unspecified) | -6.09%
23 | Cc1cc(O)cc(O)c1C(=O)Cc1cnn(-c2ccccc2)c1 | -0.94%
24 | CC(C)CNC(=S)NNC(=O)c1ccccc1OC(F)F | -19%

Row | Compound | activation
25 | Cc1nc2c(-c3ccc(F)cc3)c(C)nn2c(C)c1CCC(=O)NCc1ccco1 | -8.14%
26 | COc1cccc(/C=N/NC(=O)C(=O)N2CCCC2)c1 | -4.21%
27 | CCN1CCN(Cc2nc3c(c(=O)n(C)c(=O)n3C)n2CC(=O)c2ccccc2)CC1 | 21.5%
28 | CCOC(=O)c1c(NC(=O)CSc2nnc(C)c(=O)[nH]2)sc2c1CCC2 | -7.67%
29 | CCC1(CC)NC(=O)N(CC(=O)OCC(=O)Nc2ccc(C(F)(F)F)cc2)C1=O | -31.3%
30 | COc1cnc(SCc2ccc(Cl)c(Cl)c2)nc1Cl | 20.1%
31 | Cc1ccc2[nH]c(=O)c(CN(CCCN(C)C)C(=O)Nc3cccc(Cl)c3)cc2c1 | 20.3%
32 | OCCN(Cc1ccccc1)Cc1ccc(Cl)cc1 | -4.34%
33 | O=C(CN1C(=O)NC(Cc2ccccc2)(Cc2ccccc2)C1=O)NCC1CCCCC1 | 0%
34 | O=C(c1ccc2c(c1)OCO2)N1CCOCC1 | -1.72%
35 | CCOc1cc(/C=C2/N=C(c3ccc(C(C)(C)C)cc3)OC2=O)cc(Cl)c1OS(C)(=O)=O | 15.4%
36 | CC1=C(C(N)=O)C(c2sccc2C)n2nnnc2N1 (stereo unspecified) | -11.1%
37 | CC(C)c1ccc(N2CCN(C(=O)c3ccccc3NC(=O)/C=C(\C(=O)O)c3ccccc3)CC2)cc1 | 24.1%
38 | Cc1sc(NC(=S)NC(=O)c2cccs2)nc1-c1ccc(CC(C)C)cc1 | 17.4%
39 | N#Cc1ccc(Oc2cc(C(F)(F)F)nc(-c3ccccn3)n2)cc1 | 49.2% (active)
40 | COc1ccccc1OCCNc1cc(N2CCOCC2)ccc1[N+](=O)[O-] | 7.12%
41 | CN1CC(c2ccccc2)C2(COc3ccccc3C2=O)C12C(=O)Nc1ccccc12 (stereo unspecified) | 0.22%
42 | CCOC(=O)CC(=O)CSc1nc(-c2ccccc2)cc(-c2ccc(Cl)cc2)c1C#N | 5.19%
43 | Cc1ccccc1-n1c(C)cc(/C=N/NC(=O)c2ccc(CN3CCOCC3)cc2)c1C | 20.5%
44 | O=C(Cc1ccccc1)Nc1c(C(=O)N2CCCCCC2)cnn1-c1ccccc1 | -2.59%
45 | CC(=O)c1cnc(SCCN2C(=O)c3ccccc3C2=O)nc1C | -4.03%
46 | CCOC(=O)CSc1ncc(-c2cccc(Cl)c2)cn1 | 4.13%
47 | Cc1c(Br)cc(C(=O)N2CCCCCC2)c(C)c1C | 11.9%
48 | COc1ccc(NC(=O)CCN2CCCC2)c(OC)c1 | -7.64%

Row | Compound | activation
49 | O=C(c1ccc(Cl)cc1)c1cnc(Nc2ccccc2)s1 | -1.4%
50 | O=C1c2ccccc2C(=O)c2c1cccc2N1CCN(CCO)CC1 | 11.4%
51 | CCCn1nnc(NC(=O)COc2ccc(CC)cc2)n1 | 6.08%
52 | O=C1c2ccccc2C(=O)c2c1cccc2N1CCN(Cc2ccccc2)CC1 | -2.37%
53 | Clc1ccc(-c2nnc(-c3ccccc3)nc2N2CCSCC2)cc1 | 6.76%
54 | N#Cc1cc([N+](=O)[O-])ccc1Oc1cccc(/C=N/NC(=O)c2ccc(Cl)cc2)c1 | 1.88%
55 | COC(=O)c1ccc(OCC(=O)NC(C)(C)C)cc1 | -5.58%
56 | Cc1cc(C)n(-c2cc(Oc3ccccc3)ncn2)n1 | 43.8% (active)
57 | CC(=O)c1ccc(OCCN2CCOCC2)cc1 | 29.4%
58 | Cc1cc(C)cc(OCC(=O)NNC(=O)c2cc3ccccc3oc2=O)c1 | -12%
59 | Cc1ccc2c(c1)N(CC(=O)N(Cc1ccccn1)Cc1ccco1)C(=O)C(C(C)C)O2 (stereo unspecified) | -18%
60 | Cc1ccc2nc(-c3ccccc3)cc(C(=O)O)c2c1 | 1.92%
61 | COc1ccc(CC(=O)c2ccc(O)cc2O)cc1OC | 3.51%
62 | CC(C)(C)Cc1nnc(NC(=O)c2cc(-c3ccccc3)nc3ccccc23)s1 | 41.2% (active)
63 | Cc1nc2ccccc2c(-c2ccccc2)c1C(=O)c1ccccc1 | 9.37%
64 | CCOCCOCCC(C(=O)O)P(=O)(c1ccccc1)c1ccccc1 (stereo unspecified) | 2.8%
65 | COc1cc(NS(=O)(=O)c2ccc(N=Cc3c(C)[nH]n(-c4ccccc4)c3=O)cc2)nc(OC)n1 | -2.69%
66 | CCCCOC(=O)Nc1sc2nc(C)cc(C)c2c1-n1cccc1 | -1.73%
67 | COc1ccc(NC(=O)CSc2nc(N)c(-c3ccccc3)c(=O)[nH]2)cc1 | 8.34%
68 | COc1ccc(OCC(=O)NNC(=O)c2ccc(-c3ccccc3)cc2)cc1 | 21.4%
69 | CC(=O)c1cnn(-c2cc(Oc3ccc(F)cc3)ncn2)c1C | 10.6%
70 | COc1ccc(OCC(=O)NN2Cc3ccccc3C2=N)cc1 | 12.3%
71 | O=C(CCc1ccc(S(=O)(=O)NC2CCCCC2)cc1)NCc1ccccc1 | 1.98%
72 | Cc1cc(-c2ccccc2)n2nc(C)c(-c3ccccc3)c2n1 | -2.27%

Row | Compound | activation
73 | CCOC(=O)c1c(C)oc2cc(Br)c(OCC(N)=O)cc12 | -3.13%
74 | CC(=O)NC1=NN(C(C)=O)C(C)(c2ccc(Cl)s2)S1 (stereo unspecified) | -0.11%
75 | COC(=O)CSc1nnc(-c2cccnc2)o1 | -7.95%
76 | CN(C)/C(CN1CCCCC1)=C1\N=C(c2ccccc2)OC1=O | 13.1%
77 | O=C(N/N=C/C=C/c1ccccc1)C1CC1(c1ccccc1)c1ccccc1 (stereo unspecified) | 4.51%
78 | O=S(=O)(c1ccc(F)cc1)n1ccc(-c2cnc(-c3ccccc3)s2)n1 | 5.1%
79 | CC(C)OC(=O)c1c(NC(=O)c2ccco2)sc2c1CCCC2 | -2.72%
80 | CC1CCc2c(c3ccccc3[nH]c2=O)O1 (stereo unspecified) | -2.19%
81 | CCOC1CS(=O)(=O)CC1OCC (stereo unspecified) | 12.8%
82 | O=C(Cn1cncn1)N/N=C/c1c2ccccc2cc2ccccc12 | -10.3%
83 | CCOn1c(SC(C)C)nc2ccccc2c1=O | -7.95%
84 | CCOC(=O)C1=C(C)NC(C)=C(C(=O)OCC)C1C1=COCCO1 | 42.7% (active)
85 | NC(=NC(=O)c1ccccc1)N1CCOCC1 | 3.72%
86 | CCOC(=O)NNC(=O)c1ccc(Cl)cc1 | -2.19%
87 | CCn1c(SCc2ccc(C)cc2)nnc1-c1nn(-c2ccccc2)ccc1=O | 0.15%
88 | Cn1c2ccccc2n2c(=O)c(=O)n(CC(=O)c3ccc(F)cc3)nc12 | 47.4% (active)
89 | COC(=O)c1c(NC(=O)CSc2nncs2)sc2c1CCCCC2 | 144% (active)
90 | CC(Oc1ccc(Cl)cc1Cl)C(=O)/C=C/N(C)C (stereo unspecified) | 4.7%
91 | Cc1ccccc1OC/C(O)=C(\C#N)c1nc2ccccc2[nH]1 | -7.29%
92 | COc1ccc2c(c1OC)C(=O)OC2c1c(O)nc(SC)n(-c2ccccc2)c1=O (stereo unspecified) | 1.27%
93 | CCCC(O)(c1ccc(OC)cc1)C(CN(C)C)c1ccccc1 (stereo unspecified) | 8.96%
94 | CCNC(=S)NNC(=O)Cc1ccccc1 | 0.95%
95 | CCCN1Cc2cccc(C(=O)Nc3ccc(S(=O)(=O)N4CCCCCC4)cc3)c2C1=O | 7.44%
96 | COC(=O)c1cc(OC)c(OC)cc1NC(=O)CSc1ccc(C)cc1 | -0.33%
